# RXFP1 ag: qHTS Assay for Agonists of the Relaxin Receptor RXFP1; HEK293T-RXFP1 cAMP TR-FRET, 30 min; response scale: percent of porcine relaxin response, buffer zero; 370,000 tested, 0.3% active; Potency, µM (titrated, usually from 57.5 µM), for inactives: at the highest dose activation, usual class: activators; Relaxin receptor 1 (Homo sapiens), Q9HBX9; also: potency is read from the fitted curve at half-maximal effect; % is scaled to controls: 0 for no effect and ±100 for the full control effect; nearly all actives have a fitted effect of over 60% in size
#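 HEK293T cells stably expressing RXFP1 were pretreated with the PDE4 inhibitor Ro 20174, exposed to compounds for 30 min at 37C, lysed, and cAMP was read by TR-FRET. Data normalized to buffer (basal) and 29 nM porcine relaxin (100%).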
# S-ASM inh: Inhibitors of Secretory Acid Sphingomyelinase (S-ASM): qHTS; AID 504937, 2011; 340,000 tested, 0.006% active; Potency, µM (series often up to 57.5 µM), without a hit: at the top dose activity change, negative = inhibition, usual class: inhibitors; placental ASM, HMU-PC fluorogenic substrate, 60 min; also: potency is read from the fitted curve at half-maximal effect
# Target sequence (P17405 47-631 limits assumed): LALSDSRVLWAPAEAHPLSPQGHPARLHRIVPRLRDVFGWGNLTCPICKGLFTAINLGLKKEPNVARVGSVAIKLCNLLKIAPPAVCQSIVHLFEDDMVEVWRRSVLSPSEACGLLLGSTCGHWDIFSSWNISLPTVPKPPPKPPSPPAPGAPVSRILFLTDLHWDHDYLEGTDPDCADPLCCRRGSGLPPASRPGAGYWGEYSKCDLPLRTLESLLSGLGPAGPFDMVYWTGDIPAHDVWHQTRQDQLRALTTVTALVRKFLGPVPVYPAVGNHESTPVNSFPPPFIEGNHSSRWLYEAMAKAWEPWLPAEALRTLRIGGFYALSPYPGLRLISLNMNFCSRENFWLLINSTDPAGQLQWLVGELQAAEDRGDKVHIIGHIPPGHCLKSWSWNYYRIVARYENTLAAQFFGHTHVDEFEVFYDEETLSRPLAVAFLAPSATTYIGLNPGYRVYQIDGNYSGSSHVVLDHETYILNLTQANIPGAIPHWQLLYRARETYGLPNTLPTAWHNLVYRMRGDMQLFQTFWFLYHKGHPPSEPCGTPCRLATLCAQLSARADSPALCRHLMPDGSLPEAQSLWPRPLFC
#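 Steps: dispense placental human ASM, pin compound, wait 10 min at room temperature, add HMU-PC0 substrate at 9 uM final, incubate 60 min at 37 °C, add stop solution raising pH to 10, read fluorescence.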
# RXFP1 antag: qHTS Assay for Antagonists of the Relaxin Receptor RXFP1; 350,000 tested, 0.59% active; activity change, negative = inhibition, % at 57.5 µM; Relaxin receptor 1 (Homo sapiens), Q9HBX9; HEK293-RXFP1, relaxin-stimulated cAMP HTRF, 30 min; stronger effect = lower value;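 active = activity change of -60% or lower, but not beyond a set lower limit; inconclusive = change between -60% and -40%, or beyond the set limit; inactive = change above -40%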; also: % is scaled to controls: 0 for no effect and ±100 for the full control effect
# Integrin act MD: qHTS for Activators of Integrin-Mediated Alleviation for Muscular Dystrophy. alpha7betagal myoblasts, beta-gal FDG fluorescence, 48 h. Potency, µM (highest dose often 38.3 µM), for inactives: at the highest dose activation, most hits filed as activators. 350,000 tested, 0.064% active;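 also: potency is read from the fitted curve at half-maximal effect; 100% = response of the positive control SU9516; nearly all actives have a fitted effect of over 60% in size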
#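 alpha7betagal+/- myoblasts (passage 13, 250/well) treated 48 h at 37C with compounds at 1:260 dilution of DMSO stock. Lysed, then beta-galactosidase activity read as FDG fluorescence (ex 480/em 540) after 30 min, with pre-read for autofluorescence.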
# gsp agonist: qHTS for Agonist of gsp, the Etiologic Mutation Responsible for Fibrous Dysplasia/McCune-Albright Syndrome: qHTS. gsp mutant cells, cAMP HTRF, 30 min. Potency, µM (highest dose often 76.9 µM), for inactives: at the top dose activation (cAMP increase), hits mostly activators. 340,000 tested, 0.13% active; active = well fitted activation curve with a large enough effect; inconclusive = small, poorly fitted or top-dose-only effect, or another doubt; inactive = no such curve, though single readings can be large or run the other way; cell line not stated here;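 also: phosphodiesterase inhibitor Ro 20-1724 added with compounds to block cAMP breakdown; potency is read from the fitted curve at half-maximal effect; nearly all actives have a fitted effect of over 60% in size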
#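 Cells in DMEM/10% FBS with G418 were pretreated with compounds in DMSO plus […] (300 uM stock) for 30 min at 37C. cAMP was measured by HTRF (cAMP-d2 plus anti-cAMP antibody-K) after 30 min at room temperature.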
# gsp antag: qHTS for Antagonists of gsp, the Etiologic Mutation Responsible for Fibrous Dysplasia/McCune-Albright Syndrome: qHTS. 340,000 tested, 0.4% active. Potency, µM (series often up to 76.9 µM), for the others: at the top dose activity change, negative = inhibition, usual class: inhibitors. AID 624288, 2012. gsp-mutant cells, cAMP HTRF, 30 min; calls by dose curve; cell line not stated here;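 also: intracellular cAMP measured with PDE inhibitor Ro 20-1724 present during compound exposure; potency is read from the fitted curve at half-maximal effect; % is scaled to controls: 0 for no effect and ±100 for the full control effect; nearly all actives have a fitted effect of over 65% in size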
#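 Cells, 2000/well, grown 16–24 h in DMEM 10% FBS with 0.5 mg/ml G418, then compounds plus […] (300 uM addition stock), 30 min at 37C. cAMP read by HTRF (cAMP-d2 and anti-cAMP antibody-K in lysis buffer) after 30 min RT.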
# * = called active by the depositor; ? = inconclusive; . = no result given; [ ] = remark or other dose. Hits are enriched below; roughly 1.1% of the tested compounds scored in any of these assays. Unless noted, calls follow the shape of the dose curve; as a rule, active = well fitted curve in the direction sought with a large enough effect; inconclusive = small, poorly fitted or top-dose-only effect, or another doubt; inactive = no such curve, though single readings can be large; an effect the other way counts as inactive or inconclusive.
SMILES,RXFP1 ag,S-ASM inh,RXFP1 antag,Integrin act MD,gsp agonist,gsp antag
COc1ccc(CN2[C@@H](CC(C)=O)c3cc(C(F)(F)F)ccc3S2(=O)=O)cc1,.,-4.2%,.,-10.4%,-1.3%,-10.4%
COc1ccccc1NC(=O)Nc1nc(CC(=O)NCc2ccc(F)cc2)cs1,-1.5%,-5.5%,-76.2*,-4.5%,-2.3%,?
COc1ccc(Nc2ncnc3ccc(C)cc23)cc1,2.7%,0.6%,0.0,3.55µM*,5.4%,-3.5%
COc1cc2[nH]c(=S)nc(NCCc3ccc(S(N)(=O)=O)cc3)c2cc1OC,?,-0.2%,3.0,21.6%,12.6µM*,-2.7%
O=S(=O)(c1ccccc1)c1nc(-c2ccco2)oc1N1CCOCC1,-0.3%,4.2%,3.4,1.3%,-45.4%,-0.6%
CCN1C(=O)S/C(=C/c2cn(C)c3ccccc23)C1=O,-4.8%,1.5%,2.3,27.6%,-39.2%,9.3%
O=C(Nc1ccccc1)C(c1ccccc1)C1CCCC1 (centres undefined),-2.0%,-1.8%,-69.8*,?,-3.8%[15.4 µM],-13.6%
COc1ccc(C(=O)Nc2cc(-c3ccccc3)nn2-c2ccccc2F)cc1,1.0%,-8.2%,.,-19.7%,.,?
CCOC(=O)C1=C(C)N=c2s/c(=C/c3ccc(OCC(=O)O)c(OC)c3)c(=O)n2C1c1ccc(Cl)cc1 (centres undefined),.,-21.9%,-14.5,19.2%,19.3%[15.4 µM],35.5µM*
CCOC(=O)C1=C(C)N=c2s/c(=C/c3ccc(OCC(=O)O)cc3)c(=O)n2C1c1ccc(F)cc1 (centres undefined),-1.4%,11.5%,-8.5,-20.9%,41.3%,22.4µM*
CCN(CC)S(=O)(=O)c1ccc(C(=O)NCc2n[nH]c(=S)n2-c2ccccc2OC)cc1,1.6%,-2.3%,-6.2,5.9%,11.0%,0.1%
c1ccc(COc2ccc(OCCCNC3CCCC3)cc2)cc1,1.1%,-6.3%,-86.1*,-58.7%,27.6%,17.8%
CCOc1ccc(C(=O)Nc2ccc(C(F)(F)F)n(C)c2=O)cc1,3.9%,2.7%,5.5,8.9%,28.2µM*,3.2%
Cc1ccc(OCC(=O)N(Cc2ccco2)Cc2ccco2)cc1,2.7%,.,-22.4,.,.,.
COc1ccc(/C=C(\NC(=O)c2ccccc2)C(=O)N2CCN(C)CC2)cc1OC,0.6%,-0.9%,-3.6,12.1%,-8.5%[15.4 µM],16.1%
Cc1[nH]c(=S)[nH]c(=O)c1Cc1ccccc1,-0.8%,-1.2%,-63.3*,-4.8%,20.4%,0.2%
Cc1cc2c(cc1C)/C(=N/NC(=O)c1ccccn1)CCC2,-0.9%,-2.4%,-93.3*,7.3%,-12.6%[15.4 µM],-15.9%
CSCCC(NS(=O)(=O)c1ccc2c(c1)c(=O)n(C)c(=O)n2C)C(=O)NC1CCN(Cc2ccccc2)CC1 (centres undefined),17.8µM*,3.5%,-9.5,1.9%,-12.2%[15.4 µM],-3.5%
O=C(CCCc1ccccc1)N=C1SC2CS(=O)(=O)CC2N1c1ccccc1F (centres undefined),-1.5%,0.6%,-1.5,?,?,-6.0%
CC(=O)Nc1cccc(C(=O)NNC(=O)c2ccc(NS(=O)(=O)c3cccs3)cc2)c1,.,.,7.2,3.5%,-69.2%,.
Cc1nc2cccnc2n1-c1cccc(C(=O)N2CCN(c3cccc(Cl)c3)CC2)c1,18.9%,.,-63.8*,.,.,.
COc1ccc(C(=O)CSc2nnc(Cn3cnc4ccccc43)o2)cc1,3.7%,-10.5%,1.5,0.0%,-13.3%,39.8µM*
CC(=O)Nc1ccc(N=C(C2=C(O)c3ccccc3C2=O)c2ccccc2)cc1,0.0%,-28.2%,-12.2,-13.0%,-28.8%,35.5µM*
COc1ccc(S(=O)(=O)N2c3ccc(Cl)cc3[C@@](O)(c3ccccc3Cl)[C@H]2C(=O)N2CCC[C@@H]2C(N)=O)cc1OC,.,.,-15.9,.,.,.
COc1ccccc1NC(=O)c1ccccc1Oc1ccccc1,-1.2%,-3.2%,-17.3,-15.9%,-6.6%,5.62µM*
SMILES,RXFP1 ag,S-ASM inh,RXFP1 antag,Integrin act MD,gsp agonist,gsp antag
Cc1ccc2[nH]c3c(=O)n(N)c(C)nc3c2c1,3.0%,3.8%,4.1,-18.7%,14.2%[15.4 µM],-0.8%
Cc1cccc(OCCc2c(C)[nH]c(=S)[nH]c2=O)c1,2.8%,1.9%,-117.7*,0.6%,-8.2%[15.4 µM],8.3%
O=C(Cn1ncn2nc(-c3cccs3)cc2c1=O)NCc1ccc(Cl)cc1,0.3%,.,-6.0,.,.,.
O=[N+]([O-])c1c(Nc2cccc(O)c2)cc(Cl)c2nonc12,0.5%,-2.7%,?,-67.8%,0.9%,35.5µM*
CC(C)(CC(=O)OCC(=O)Nc1ccc(F)c(Cl)c1)CC1=NS(=O)(=O)c2ccccc2N1,-1.0%,.,.,.,.,.
COc1ccc(-n2c(=S)[nH]c3cc(C(=O)Nc4cc(OC)c(OC)c(OC)c4)ccc3c2=O)c(OC)c1,0.8%,-5.2%,-23.1,-11.4%,-1.4%[15.4 µM],-17.5%
Cc1ccc(-n2c(=O)c3ccc(C(=O)NCc4ccccc4Cl)cc3n(Cc3cccc(F)c3)c2=O)cc1,31.6µM*,.,.,.,.,.
O=[N+]([O-])c1ccc2nc(/C=C/c3ccc(Cl)cc3)[nH]c2c1,-1.2%,-4.8%,-23.3,1.7%,-17.3%,35.5µM*
Cc1nn(CCc2nn[nH]n2)c2nc(-c3ccc(C4CCCCC4)cc3)cc(C(F)(F)F)c12,-0.2%,38.5%,-17.8,-9.0%,14.9%[15.4 µM],11.2µM*
Cc1cc(NS(=O)(=O)c2ccc(Nc3nc(-c4ccc(O)cc4)cs3)cc2)no1,-2.1%,?,-11.1,5.8%,-31.8%,-18.4%
Cc1onc(-c2ccccc2)c1C(=O)Cl,.,.,-5.4,.,.,.
CCOc1ccc(N=C(C)C2=C(O)c3ccccc3C2=O)cc1,20.7%,-11.4%,-62.7*,6.9%,14.8%,-11.5%
Cc1cc(O)c(CN2CCN(c3ccc(F)cc3)CC2)c2oc(=O)cc(C)c12,25.1µM*,.,-9.8,.,.,.
CCOC(=O)C1(Cc2cccc(OC)c2)CCN(C/C=C/c2ccc(OC)cc2)CC1,0.0%,-1.0%,-81.9*,-2.7%,-1.2%[15.4 µM],-14.9%
O=C(NC(=S)NNC(=O)c1cc2ccccc2cc1O)c1ccco1,-0.8%,-1.9%,-69.7*,-15.0%,-0.2%[15.4 µM],-12.4%
CCCCNC(=O)CCCn1c(=S)[nH]c2cc3c(cc2c1=O)OCO3,10.0%,4.8%,?,18.7%[7.66 µM],-0.1%,7.7%
COC(=O)c1c(-c2ccco2)csc1NC(=O)C1CC=CCC1C(=O)O (centres undefined),27.9%,-1.3%,23.7,-7.1%,31.6µM*,-3.6%
O=C1S/C(=C\C=C\c2ccco2)C(=O)N1c1ccc(O)cc1,-0.1%,-8.6%,-62.9*,-20.5%,17.9%,?

# High-throughput results: PubChem, National Center for Advancing Translational Sciences (NCATS)
